Data published in PubChem BioAssay (EPA / NIEHS).
The source made the active and inactive calls. How the source made its calls: active means hit-call score of the fitted dose curve at least 0.9, where 1 is the maximum; inactive means score below 0.9.

What follows are molecules tested on Interleukin-8 (IL8), CXCL8 (gene 3576) (assay: BSK_SAg_IL8: BioMAP Diversity Plus: SAg Assay for Interleukin-8 (IL8) Biomarker Activity (AID 2283094)). Details: primary human HUVEC with PBMC; actives raise or lower the signal.
In short: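 Primary human endothelial cells with PBMC, exposed 24 h; IL-8 determined by ELISA, analysed bidirectionally relative to DMSO.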
In the case of `O=C(O)Cc1cc(I)c(Oc2ccc(O)c(I)c2)c(I)c1`, the outcome is reported as “inactive”.
In the case of `Cc1cccc2ccccc12`, the outcome is reported as “inactive”.
With `O=c1c(-c2ccc(O)cc2)coc2cc(O)cc(O)c12` the AC50 was 20 µM (active).
In the case of `CC/C(=C(/CC)c1ccc(O)cc1)c1ccc(O)cc1`, the AC50 is reported as 13.4 µM (active).
`Cc1cc(F)ccc1-c1cc(N2CC[C@@H](O)[C@H]2CO)ncc1N(C)C(=O)C(C)(C)c1cc(C(F)(F)F)cc(C(F)(F)F)c1` was tested, and the AC50 was 7.96 µM (active).
`O=C1O[C@H]([C@@H](O)CO)C(O)=C1O` was tested, and the outcome was “inactive”.
`CO[C@H]1/C=C/O[C@@]2(C)Oc3c(C)c(O)c4c(O)c(c(/C=N/N5CCN(C)CC5)c(O)c4c3C2=O)NC(=O)/C(C)=C\C=C\[C@H](C)[C@H](O)[C@@H](C)[C@@H](O)[C@@H](C)[C@H](OC(C)=O)[C@@H]1C` was tested, and the outcome was “inactive”.
In the case of `C[C@]12CC[C@@H]3c4ccc(O)cc4CC[C@H]3[C@@H]1CCC2=O`, the outcome is reported as “inactive”.
With `Oc1ccc2ccccc2c1` the outcome was “inactive”.
In the case of `c1ccc(C[n+]2cccc3ccccc32)cc1`, the outcome is reported as “inactive”.
With `CCCCCCCCCCCO` the outcome was “inactive”.
For `O=C(Nc1ccc(Cl)cc1)Nc1ccc(Cl)c(Cl)c1`, the AC50 was 2.29 µM (active).
For `CCCCCCCCOC(=O)c1cc(O)c(O)c(O)c1`, the AC50 was 11.5 µM (active).
With `CN1C(=O)N(c2ccccc2Br)Cc2cnc(Nc3ccc4c(c3)OCC(CO)O4)nc21` (stereo not drawn) the AC50 was 1.62 µM (active).
In the case of `Cc1occc1C(=O)Nc1ccc(C(=O)N2CCC(F)(F)/C(=C\C(=O)N3CCC(N4CCCCC4)CC3)c3ccccc32)cc1`, the outcome is reported as “inactive”.
For `Cc1oc2c(NC(=O)c3c(Cl)cccc3Cl)cccc2c1C(C)(C)O`, the outcome was “inactive”.
`O=C=NCCCCCCN=C=O` was tested, and the outcome was “inactive”.
In the case of `c1ccc2ccccc2c1`, the outcome is reported as “inactive”.
With `O=CCCCC=O` the outcome was “inactive”.
With `COc1cc(C(=O)NC2CCN(C)CC2)ccc1Nc1ncc2c(n1)N(C1CCCC1)CC(F)(F)C(=O)N2C` the AC50 was 10.2 µM (active).
With `O=C1c2ccccc2C(=O)N1CCc1noc(-c2ccc(CN3CCCCCC3)s2)n1` the outcome was “inactive”.
`CCCC(=O)OCCC(C)C` was tested, and the outcome was “inactive”.
`Clc1cc(Cl)c2c(c1)N=C1CCCCCN1C2` was tested, and the outcome was “inactive”.
For `CC(C)(c1cc(Br)c(O)c(Br)c1)c1cc(Br)c(O)c(Br)c1`, the AC50 was 30.4 µM (active).
`CCCOC(=O)c1cc(O)c(O)c(O)c1` was tested, and the outcome was “inactive”.
With `O=C(OCCCCCCOC(=O)c1ccccc1)c1ccccc1` the outcome was “inactive”.
For `CC(C)(C)c1cc(/C=C2\SC(N)=NC2=O)cc(C(C)(C)C)c1O`, the AC50 was 8.74 µM (active).
With `CCO[Si](CCCNC(N)=O)(OCC)OCC` the outcome was “inactive”.
`O=C(O)Cn1c(=O)n(Cc2ccc(Br)cc2F)c(=O)c2ccc(Cl)cc21` was tested, and the outcome was “inactive”.
`COc1ccc2cc(S(=O)(=O)N[C@H](CC(=O)N[C@H](Cc3ccc(CN4[C@H](C)CCC[C@@H]4C)cc3)C(=O)N(C)C(C)C)c3ccc4c(c3)OCO4)ccc2c1` was tested, and the AC50 was 14.8 µM (active).
For `CC(C)(C)c1csc(-c2cc3cc(OCc4ccccc4CC(=O)O)ccc3o2)n1`, the AC50 was 15.5 µM (active).
With `Cc1ccc(C(C)C)cc1` the outcome was “inactive”.
With `O=C(O)c1ccccc1C(=O)OCc1ccccc1` the outcome was “inactive”.
`CCCCCCCC[Si](OCC)(OCC)OCC` was tested, and the outcome was “inactive”.
With `CCN(Cc1cccnc1)C(=O)c1cccc(Cl)c1[C@]1(C)C(=O)N(Cc2ccc(OC)cc2OC)c2ccc(Cl)cc21` the AC50 was 3.93 µM (active).
For `O=C(O)c1ccccc1-n1cc(C(=O)O)c(=O)c2cc(Nc3c(F)cc(F)cc3Cl)c(Cl)cc21`, the outcome was “inactive”.
In the case of `Cc1cc2c(cc1C(F)(F)F)N(C(=O)Nc1ccc(Oc3cccnc3C)nc1)CC2`, the outcome is reported as “inactive”.
In the case of `CCCCOC(=O)CC(CC(=O)OCCCC)(OC(C)=O)C(=O)OCCCC`, the outcome is reported as “inactive”.
